# ELG1 repair inh = inhibitors of ELG1-dependent DNA repair in HEK293T cells; AID 504467; Potency, µM (doses to about 46.1 µM), inactives show at the top dose activity change, negative = inhibition, hits mostly inhibitors; HEK293T ELG1-luciferase reporter, luminescence, 16 h; DNA damage induced by 5-fluorouridine; 330,000 compounds, 2.3% hits; note: % is set by controls: 0 for no effect and ±100 for the full control effect; nearly all actives have a fitted effect of over 55% in size
#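 Reporter activity after DNA damage by 5-fluorouridine is monitored. Compound-treated cells incubate 16 hr at 37 °C, then ONE-Glo is added for 30 min before luminescence reading.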
# KB-V1 MDR tox = KB-V1 MDR subline cytotoxicity | KB-V1 MDR cells viability, CellTiter-Glo, 72 h | Potency, µM (series often up to 46.1 µM), actives largely listed as cytotoxic | 400,000 compounds, 3.4% hits; note: % is set by controls: 0 for no effect and ±100 for the full control effect; nearly all actives have a fitted effect of over 60% in size
#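 KB-V1, DMEM (no phenol red) + 10% FBS; cpd pin-transferred, titration series; 72 h, 37 degrees C; CellTiter-Glo, luminescence. Data normalized, curve-fit.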
# SW480 rerep = DNA re-replication induction in SW480 cells; Potency, µM (titrated, usually from 46.1 µM), inactives show at the top dose re-replication activation, hits mostly activators; 340,000 compounds, 1.8% hits; SW480 DNA re-replication, Hoechst DNA content imaging, 48 h; note: % of control where 0% means no effect; nearly all actives have a fitted effect of over 55% in size
#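 DNA re-replication was detected as more nuclei of elevated Hoechst intensity after 48 hr exposure to compound (23 nL pinned per well of 250 cells).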
# MCF10A rereplic = induces DNA re-replication in MCF 10a normal breast cells; MCF 10A DNA re-replication, Hoechst nuclear intensity, 48 h; Potency, µM (series often up to 46.1 µM), without a hit: top-dose activity, positive = re-replication, hits mostly activators; 350,000 compounds, 2.9% hits; note: % of control where 0% means no effect; nearly all actives have a fitted effect of over 50% in size
# KB-3-1 tox = kills parental KB-3-1 adenocarcinoma cells; Potency, µM (highest dose often 46.1 µM), hits mostly cytotoxic; 400,000 compounds, 1.4% hits; KB-3-1 viability, CellTiter-Glo ATP luminescence, 72 h; note: % is set by controls: 0 for no effect and ±100 for the full control effect; nearly all actives have a fitted effect of over 60% in size
#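 Parental KB-3-1 viability, qHTS format: 72 h compound exposure, 37 °C; CellTiter-Glo; media-only wells and DMSO plates as controls; concentration-effect fits on corrected data.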
# Starred values were filed as active, the others as inactive; i = inactive; ? = inconclusive; · = no result shown. Compounds with a hit are over-represented: about 8.1% of the library has one in this group of screens. Calls come from the whole dose curve; as a rule, active = well fitted curve in the direction sought with a large enough effect; inconclusive = small, poorly fitted or top-dose-only effect, or another doubt; inactive = no such curve, though single readings can be large; an effect the other way counts as inactive or inconclusive. Potency is the fitted concentration of half-maximal effect.
SMILES,ELG1 repair inh,KB-V1 MDR tox,SW480 rerep,MCF10A rereplic,KB-3-1 tox
O=c1[nH]c(-c2ccccn2)nc2ccccc12,?,i,?,?,?
COc1ccc(F)cc1-c1cc(NC=O)c2ncc(-c3cccc(C(F)(F)F)c3)n2c1,·,?,·,·,23µM*
CCOC(=O)CC(=O)CSc1nc2ccccc2c(=O)n1-c1ccc(C(=O)NCCOC)cc1,-17%,i,-1%,6%,i
Cc1onc(-c2ccccc2)c1C(=O)NNC(=S)NC(=O)/C=C/c1ccccc1,-5%,2.9µM*,?,?,?
CN1CCN(S(=O)(=O)c2ccc(NC(=O)c3ccc(Br)o3)cc2)CC1,12%,9.2µM*,-5%,17%,i
COc1cc(OC)cc(-c2sc3ccc(OC)cc3c2C#CC2(N)CCCCC2)c1,-1%,?,18µM*,15µM*,?
CCC(C)NC(=O)CCC(=O)Nc1ccc2nc(N3CC(C)CC(C)C3)cc(C)c2c1 (centres undefined),-13%,i,?,21µM*,i
Cc1nn(C)c(Cl)c1CN1CCN(C2CCCCC2)C(CCO)C1 (centres undefined),-7%,i,-5%,2%,i
Nc1cc(=O)[nH]c(SCCSc2ccccc2)n1,-11%,7.3µM*,-12%,-1%,?
O=C1Nc2ccc3c(c2C1=Cc1cc2c(cc1Br)OCO2)OCO3,·,?,18µM*,5.2µM*,5.2µM*
COc1ccc(NC(=O)CC2C(=O)N(C)C(=S)N2CCc2ccccc2)cc1 (centres undefined),?,10µM*,?,?,?
COc1ccc(C(CNC(=O)c2cccc(S(=O)(=O)Nc3ccc(C)cc3)c2)N2CCOCC2)cc1 (centres undefined),-25%,?,1%,12%,?
CC(C)n1c(CNC(=O)c2ccccc2)nc2ccccc21,-3%,i,-2%,-2%,i
Cc1c(C(=O)N2CCCCC2)oc2ccc(Br)cc12,?,?,2%,6%,i
CCOC(=O)c1c(C)c(C(=O)NCc2ccco2)c(C)n1Cc1ccccc1,-21%,4.1µM*,0%,0%,i
O=C(c1cccc(C(F)(F)F)c1)C1CCCN(C(=O)CCc2cnccn2)C1 (centres undefined),1%,?,?,5%,i
CC1(C)Cc2nc3oc4c(N5CCOCC5)ncnc4c3cc2CO1,-3%,?,-9%,12%,i
O=C(NCc1cccs1)c1ccc2ccccc2n1,?,i,-8%,-3%,i
CC(=O)c1c(C)[nH]c(C(=O)OCC(=O)Nc2cccc(S(=O)(=O)N(C)C)c2)c1C,13µM*,i,3%,15%,i
Nc1cc(=O)[nH]c(N)n1,7%,i,-10%,2%,i
N#C/C(=C\c1ccccc1[N+](=O)[O-])C(=O)NC1CCCCC1,7%,i,?,?,?
O=S(=O)(CS(=O)(=O)c1ccc(Cl)cc1)c1ccc(Cl)cc1,-3%,i,-15%,21µM*,i
COC(=O)c1ccc(Cl)c(NC(=O)NC23CC4CC(CC(C4)C2)C3)c1,21µM*,?,?,8%,?
O=C(Nc1cccc(-c2cccc(F)c2)c1)C1CCN(Cc2ccc(CO)o2)CC1,-1%,i,16µM*,11%,?
CSCCC(NC(=O)c1ccc(Cl)c([N+](=O)[O-])c1)C(=O)N1CCN(C/C=C/c2ccccc2)CC1 (centres undefined),-1%,i,2%,18µM*,i
SMILES,ELG1 repair inh,KB-V1 MDR tox,SW480 rerep,MCF10A rereplic,KB-3-1 tox
CCOC(=O)c1ccc(NC(=O)CSc2nc3c(c(=O)n2C)SC(C)C3)cc1 (centres undefined),21µM*,i,-5%,2%,i
CCCCN(CC)CCNC(=O)C1c2cc(OC)c(OC)cc2C(=O)N2CCc3ccccc3C12 (centres undefined),2%,i,0%,-4%,i
CC(NC(=O)Cc1ccc(NS(=O)(=O)c2cccc(C(F)(F)F)c2)cc1)c1ccccn1 (centres undefined),1%,21µM*,-7%,12%,?
S=C(Nc1ccc(Br)cc1Cl)N1CCCC1,-8%,·,-2%,0%,·
CC(=O)n1c2ccccc2c2ccccc21,-28%,i,-10%,?,i
O=C(CSc1nc2ccccc2c(=O)[nH]1)c1ccc(O)c(O)c1,2%,18µM*,2%,22%,?
CCc1c(C)c(C#N)c2[nH]c3ccccc3n2c1=S,?,7.3µM*,-58%,?,?
Cn1c(-c2ccccc2)cnc1SCC(=O)N1CCCc2ccccc21,7%,5.8µM*,-3%,20%,i
CC1CCC(NC(=O)CN(C)S(=O)(=O)c2cnc[nH]2)CC1 (centres undefined),28%,?,-2%,0%,i
COc1ccc(-n2c(SCC(=O)Nc3sc4c(c3C#N)CCCC4)nnc2-c2ccccc2OC)cc1,26µM*,i,-7%,-1%,i
Cc1ccc2c(=O)cc(C(=O)NCCc3ccc(S(N)(=O)=O)cc3)oc2c1,9.2µM*,i,-6%,-7%,i
Cc1ccc(OCCCN2CCC(C(O)(c3ccccc3)c3ccccc3)CC2)cc1,·,21µM*,·,·,?
COc1ccc(N2CCOCC2)c(NC(=O)c2cc3ccccc3o2)c1,-28%,12µM*,?,?,i
S=C(NCCc1ccccc1)Nc1ccc(Br)cc1,?,18µM*,-2%,?,?
Cc1ccc(C)n1-c1ccc(C(=O)/C=C/N(C)C)cc1,?,i,?,23µM*,i
O=C(CCC(=O)N1CCOc2ccccc21)Nc1ccc(F)cc1F,5%,i,0%,3%,i
COCCNC(=O)c1c(N)n(-c2cccc(C)c2)c2nc3ccccc3nc12,0%,i,13µM*,18µM*,i
COc1ccc(/C=N/N2CCN(Cc3ccc(C)cc3)CC2)cc1Br,-2%,i,2%,27%,i
CN(C)S(=O)(=O)N1CCC(Oc2cccc(C(=O)NC3CCCCC3)c2)CC1,-17%,?,?,14%,i
COc1cccc(C(=O)Nc2ccc(Cl)c(C(F)(F)F)c2)c1,-15%,i,10%,10%,i
CC(=O)c1cccc(NC(=O)/C=C/c2ccc([N+](=O)[O-])s2)c1,?,21µM*,2.9µM*,3.7µM*,?
NC(=O)C(c1ccccc1)(c1ccccc1)[C@@H]1CCN(CCc2ccc3c(c2)CCO3)C1,·,·,6%,1%,·
COc1cc(NC(=O)c2cnn(-c3cccc(F)c3)c2C2CCNCC2)cc(OC)c1OC,·,?,·,·,i
OCCOc1cccc(CN2CCC(CO)(CCOc3ccccc3)CC2)c1,1%,i,18µM*,3%,i

# Source: PubChem BioAssay
